# Laboratory results published in the supplement of paper PMC10338343.
# ± gives the standard deviation.
# Tested on: MILI (PIWIL2) piRISC loaded with piRNA #1 (26 nt)
# Experiment: pre-steady-state target cleavage rate (min^-1); guide: piRNA #1 5'p-UGAGGUAGUAGGUUGUAUAGUAUCCA; MIWI and MILI are mouse PIWI proteins and EfPiwi is from a freshwater sponge; tags in brackets are library labels; higher = faster piRNA-guided slicing of the target
# Settings: auxiliary factor: 500 nM mouse GTSF1
# Procedure, shortened: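 Sequencing of uncleaved targets, normalised to depth and to weakly complementary targets, was the readout of this Cleave-'n-Seq assay. A transcribed, DNA-blocked target RNA library (0.1 nM) was mixed with 1 nM active affinity-purified piRISC carrying one synthetic guide, with or without 500 nM GTSF1 partner protein, in HEPES–potassium acetate buffer at 33 °C for 0–8 or 0–960 min. Three trials were pooled, k3 was capped at 0.0001 min^-1, and a burst-and-steady-state fit gave the pre-steady-state cleavage rate.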
row,Sequence,pre-steady-state target cleavage rate
1,GGAGACCUAUGUAUAAAACCUACUACCUCA,0.0488 ± 0.0094
2,GGAGACCUAUGAAUACAACCUACUACCCCA,0.00425 ± 0.0034
3,GGAGACCUAUGAUAACAACCUACCUACCUCA,0.00593 ± 0.003
4,GGAGUGGAUACUAUAGAACCAACUACCUCA,0.00293 ± 0.0022
5,GGAGUGGAUACUAAACAACCUACUAGCUCA,0.0437 ± 0.0085
6,GGAGAGGAUACUAUACAAGCUACAACCUCA,0.0872 ± 0.017
7,GGAGACCUAACUAUUCAACCUACUACCUGA,0.0858 ± 0.03
8,GGAGACCUAUGAUUACAACCUACUACCUA,0.00393 ± 0.0024
9,GGAGACCUAUGACUACAACCUACUACCUCA,0.00416 ± 0.0019
10,GGAGACCUAUGAUUCAACCUACUACCUCA,0.0177 ± 0.0042
11,GGAGACCUAUGUAUACAACGUACUUCCUCA,0.0105 ± 0.0026
12,GGAGACCUUACUAUAGCAACCUACUACCUCA,0.127 ± 0.012
13,GGAGUGGAAACUAUACAACGUACUACCUCA,0.0251 ± 0.0048
14,GGAGACCAUACUAAACAACCAACUACCUCA,0.00724 ± 0.003
15,GGAGUGGAUACUUUACAACCAACUACCUCA,0.00276 ± 0.0018
16,GGAGACCUAUGAUAUGUUCCUACUACCUCG [g2:g12:cont:t1G],< 0.0001
17,GGAGACCUAAGUAUACAACCUACUAGCUCA,0.0149 ± 0.0043
18,GGAGACCUAUCUUUACAACGUACUACCUCA,0.00834 ± 0.002
19,GGAGACCUUACUAUACAACCAUCUACCUCA,0.00422 ± 0.0032
20,GGAGACCUUACUAUACAAGGAUGAUGGAGA [g13:g22:cont:t1A],< 0.0001
21,GGAGACCUAUGAUAACAACCUACUAGCCUCA,0.00672 ± 0.0023
22,GGAGACGAUACUAUACAACCUAGAUCCUCA,0.00708 ± 0.0033
23,GGAGACGACUACUAUACAACCUACUACCUCA,0.204 ± 0.017
